Test results as given in PubChem BioAssay AID1159580 (chemical genetic matrix, 2015).
Values joined by “and” are separate entries in the source; they are usually repeats but may differ in a detail not shown here. Equal entries are not always repeated. The whole screen tested about 5,500 compounds, of which about 2,000 (36%) were called active. Not shown: some 18% with an inconclusive outcome. No stated cut-off is given here; in the data, active means normalized growth mostly below about 0.91 (no sharp cut-off); inconclusive means no clear call, values can overlap the other calls; inactive means mostly above about 0.92. The list shows a part of the results.

Experiment: chemical genetic growth profiling, strain panel (AID 1159580);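 further: tested at 20 µM; growth read once vehicle control cultures reached saturation at 30 °C; 1 = growth at the plate median or of vehicle wells; lower values mean less growth of the strain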
Details: S. cerevisiae deletion strains, growth OD

Measured: normalized growth

COc1c(N2CCNC(C)C2)c(F)cc2c(=O)c(C(=O)O)cn(C3CC3)c12 (stereo unspecified)
active: locus YCL016C, strain dcc1, active compounds read low 0.899
inactive: locus YAL013W, strain DEP1, active compounds read low 0.984 | locus YAL021C, strain ccr4, active compounds read low 0.972 | locus YAL026C, strain drs2, active compounds read low 0.955 | locus YAL030W, strain snc1, active compounds read low 0.985 | locus YBL061C, strain skt5, active compounds read low 0.992 | locus YBR009C, strain hhf1, active compounds read low 0.968 | locus YBR021W, strain FUR4, active compounds read low 0.951 | locus YBR023C, strain chs3, active compounds read low 0.982 | locus YBR171W, strain sec66, active compounds read low 0.985 | locus YBR229C, strain ROT2, active compounds read low 1.01 | locus YBR231C, strain swc5, active compounds read low 0.985 | locus YBR279W, strain paf1, active compounds read low 0.986 | locus YCL011C, strain gbp2, active compounds read low 0.966 | locus YCL029C, strain bik1, active compounds read low 1.01 | locus YCL061C, strain MRC1, active compounds read low 0.957 | locus YCL069W, strain vba3, active compounds read low 0.994 | locus YCR088W, strain abp1, active compounds read low 0.973 | locus YDL005C, strain med2, active compounds read low 0.998 | locus YDL035C, strain GPR1, active compounds read low 1 | locus YDL040C, strain nat1, active compounds read low 0.984 | locus YDL074C, strain BRE1, active compounds read low 0.965 | locus YDL101C, strain DUN1, active compounds read low 1.01 | locus YDL134C, strain PPH21, active compounds read low 1.02 | locus YDL185W, strain tfp1, active compounds read low 1.01 | locus YDL192W, strain arf1, active compounds read low 1.02 | locus YDR001C, strain nth1, active compounds read low 0.976 | locus YDR069C, strain doa4, active compounds read low 0.99 | locus YDR101C, strain arx1, active compounds read low 0.993 | locus YDR137W, strain rgp1, active compounds read low 0.883 | locus YDR150W, strain NUM1, active compounds read low 1.02 | locus YDR159W, strain sac3, active compounds read low 0.867 | locus YDR162C, strain NBP2, active compounds read low 1.01 | locus YDR195W, strain ref2 1 | locus YDR297W, strain sur2, active compounds read low 0.982 | locus YDR318W, strain mcm21, active compounds read low 1 | locus YDR334W, strain swr1, active compounds read low 0.981 | locus YDR335W, strain msn5, active compounds read low 0.972 | locus YDR388W, active compounds read low 0.993 | locus YDR392W, strain spt3, active compounds read low 0.797 | locus YDR502C, strain sam2, active compounds read low 0.996 | locus YEL003W, strain gim4, active compounds read low 0.969 | locus YEL037C, strain rad23, active compounds read low 0.981 | locus YEL061C, strain CIN8 (second series), active compounds read low 0.979 | locus YEL061C, strain CIN8, active compounds read low 1.01 | locus YER015W, strain faa2, active compounds read low 0.968 | locus YER016W, strain bim1, active compounds read low 0.985 | locus YER110C, active compounds read low 1.01 | locus YER111C, strain swi4, active compounds read low 0.997 | locus YER155C, strain BEM2 (second series), active compounds read low 0.976 | locus YER155C, strain BEM2, active compounds read low 1.01 | locus YER167W, strain BCK2, active compounds read low 0.997 | locus YFR010W, strain ubp6, active compounds read low 0.993 | locus YGL078C, strain dbp3, active compounds read low 0.995 | locus YGL086W, strain mad1, active compounds read low 0.997 | locus YGL167C, strain pmr1, active compounds read low 1 | locus YGL173C, strain kem1, active compounds read low 0.983 | locus YGL227W, strain vid30, active compounds read low 0.978 | locus YGL240W, strain doc1, active compounds read low 0.973 | locus YGL248W, strain PDE1, active compounds read low 1.01 | locus YGL253W, strain hxk2, active compounds read low 0.989 | locus YGR078C, strain PAC10, active compounds read low 1.01 | locus YGR135W, strain pre9, active compounds read low 0.989 | locus YGR229C, strain SMI1, active compounds read low 0.886 | locus YGR252W, strain gcn5, active compounds read low 0.978 | locus YHR013C, strain ard1, active compounds read low 0.919 | locus YHR027C, strain rpn1, active compounds read low 0.984 | locus YHR030C, strain SLT2, active compounds read low 1 and 0.99 | locus YHR079C, strain IRE1 (second series), active compounds read low 1 | locus YHR079C, strain IRE1, active compounds read low 1.02 | locus YHR094C, strain hxt1, active compounds read low 0.992 | locus YHR129C, strain ARP1, active compounds read low 1 | locus YHR142W, strain chs7, active compounds read low 0.954 | locus YHR200W, strain rpn10, active compounds read low 0.991 | locus YIL066C, strain RNR3, active compounds read low 1.02 | locus YIL073C, strain SPO22, active compounds read low 0.967 | locus YIL125W, strain kgd1, active compounds read low 1 | locus YIR030C, strain dcg1, active compounds read low 0.997 | locus YJL092W, strain hpr5, active compounds read low 0.961 | locus YJL095W, strain BCK1 (second series), active compounds read low 1 | locus YJL095W, strain BCK1, active compounds read low 0.936 and 1.02 | locus YJL115W, strain asf1, active compounds read low 0.948 | locus YJL129C, strain trk1, active compounds read low 0.96 | locus YJL134W, strain LCB3, active compounds read low 1.01 | locus YJL154C, strain vps35, active compounds read low 0.993 | locus YJL164C, strain tpk1, active compounds read low 0.969 | locus YJL166W, strain qcr8, active compounds read low 1 | locus YJL168C, strain set2, active compounds read low 1 | locus YJL187C, strain SWE1 (second series), active compounds read low 1.02 | locus YJR043C, strain POL32, active compounds read low 0.911 | locus YJR066W, strain TOR1, active compounds read low 0.94
